# This is a sample that favours compounds with a hit; in the whole collection about 2.4% have one here.
# D2 PAM-1 = human D2 receptor positive allosteric modulation; P14416; DiscoveRx D2 beta-arrestin cells, luminescence, 90 min; 100% = 57 uM dopamine signal; potentiation, % (no concentration beside the values); hit rate 0.23% among 360,000; AID 624464; in the data active = potentiation above about 50%
# Target sequence (P14416 whole entry, looked up): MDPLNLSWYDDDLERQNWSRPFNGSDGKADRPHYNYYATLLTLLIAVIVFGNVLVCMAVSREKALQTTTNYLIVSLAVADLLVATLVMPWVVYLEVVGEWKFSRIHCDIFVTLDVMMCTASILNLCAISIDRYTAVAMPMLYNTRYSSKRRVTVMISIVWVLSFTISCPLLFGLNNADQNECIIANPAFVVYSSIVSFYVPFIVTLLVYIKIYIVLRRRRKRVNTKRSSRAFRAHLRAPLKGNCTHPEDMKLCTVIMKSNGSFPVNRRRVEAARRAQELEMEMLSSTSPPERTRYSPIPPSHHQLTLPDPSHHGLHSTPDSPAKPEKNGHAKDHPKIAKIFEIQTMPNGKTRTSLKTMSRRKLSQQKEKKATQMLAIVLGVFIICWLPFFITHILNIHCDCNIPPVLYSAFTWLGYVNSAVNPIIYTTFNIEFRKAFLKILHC
#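 D2 cells co-treated with compound plus 50 nM dopamine (EC20) for 90 min at 37 deg C to detect potentiation. Beta-arrestin recruitment was read as enzyme-fragment luminescence after 1 h at ambient temperature. Full response was set by 57 uM dopamine.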
# D2 antag = antagonizes the human D2 dopamine receptor | hit rate 2% among 340,000 | inhibition, % at 10 µM | HEK293 TREx D2 cells, calcium flux, dopamine EC80 | AID 485344 | P14416; in the data active = inhibition above about 30%; inactive = below that, where a call was filed
#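 Dopamine at EC80 is the agonist stimulus; test compounds precede it by 180 s. Calcium flux read kinetically in a force-coupled, inducible HEK293 T-REx D2 cell line.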
# D2 PAM-2 = positive allosteric modulators of human D2 dopamine receptor. potentiation, % at 10 µM. P14416. hit rate 0.34% among 340,000. HEK293 T-REx D2, calcium flux, EC20 dopamine potentiation;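 active = potentiation over 3 SD above the plate norm, cut at about 30% in these data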
#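 Using a no-wash calcium dye in inducible, force-coupled HEK293 Trex cells expressing D2, we tracked fluorescence each second for 180 s after compound, then for 180 s after EC20 dopamine to detect augmented signalling.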
# D2 ag-1 = human D2 receptor agonism in beta-arrestin assay; P14416; DiscoveRx PathHunter D2 beta-arrestin, luminescence, 90 min; 100% = 57 uM dopamine signal; activation, % (concentration not given with the values); hit rate 0.084% among 360,000; AID 624465; in the data active = activation above about 40%
#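 Agonist mode: compounds alone added to overnight-plated D2 PathHunter cells for 90 min at 37 C, with 57 uM final dopamine (EC100) defining full response. Beta-arrestin recruitment detected by chemiluminescent reagent, read after 1 h at ambient temperature.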
# D2 ag-2 = D2 dopamine receptor (human) agonism. HEK293 T-REx D2 cells, calcium flux agonist mode. activation, % at 2 µM. hit rate 0.53% among 340,000;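 active = activation over 3 SD above normal in the single-dose calcium agonist read, cut at about 30% in these data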
#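 Tetracycline-induced HEK293 Trex cells with D2 receptor force-coupled to calcium signaling, plated overnight at 30 C and loaded with no-wash calcium dye. Calcium flux read kinetically for 180 s after compound addition; responses flag agonists.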
# A number is an active result; . = inactive; ? = inconclusive; / = no result given; ! = not confirmed by another sample.
SMILES,D2 PAM-1,D2 antag,D2 PAM-2,D2 ag-1,D2 ag-2
O=C(CN1C(=O)NC(Cc2c[nH]c3ccccc23)C1=O)Nc1cccc(S(=O)(=O)N2CCCCCC2)c1 (stereo unspecified),51.9,.,.,.,.
O=C(NCC(=O)N1CCN(Cc2ccccc2)CC1)c1cccs1,.,/,/,.,/
Cc1nc2c(-c3ccc(F)cc3)c(C)nn2c(C)c1CCC(=O)NCc1cccc(Cl)c1,/,/,.,/,.
O=C1C2CCCCN2C(=O)N1CCCN1CCN(c2ccc(F)cc2)CC1 (stereo unspecified),.,.,.,.,.
Cc1ccc(CN2CCN(CC3CC4C=CC3C4)CC2)cc1 (stereo unspecified),.,65,.,.,.
CCCCNS(=O)(=O)c1ccc(NC(=O)Cc2ccc(OC)cc2)cc1,.,.,.,.,.
Cc1ccc(S(=O)(=O)CC(=O)c2ccc([N+](=O)[O-])cc2)cc1,.,.,.,.,.
Cc1cc(C)cc(N2CCn3c2nc2c3c(=O)n(CCc3ccccc3)c(=O)n2C)c1,/,/,.,/,.
CC1CC(=O)C2=C(C1)Nc1ncnn1C2c1ccccc1 (stereo unspecified),.,.,34,.,.
COc1ccc(Cc2noc(CN(C)C3CC(C)(C)NC(C)(C)C3)n2)cc1OC,.,.,.,.,.
COc1ccccc1N1CCN(CC(=O)c2c(C)[nH]c3ccccc23)CC1,.,30.9,.,.,.
OC(CNCCc1ccc(C(F)(F)F)cc1)COC(c1ccccc1)c1ccccc1 (stereo unspecified),.,31.0,.,.,.
COc1ccc(-c2nc(C)c(CCNC(=O)c3cc(OC)c(OC)c(OC)c3)s2)cc1OC,/,/,.,/,.
O=C(CSc1nc2ccccc2[nH]1)Nc1c(F)c(F)c(F)c(F)c1F,.,.,43,.,.
FC(F)(F)c1ccnc(N2CCN(Cc3cnc(-c4ccccc4)[nH]3)CC2)c1,.,90,.,.,.
Cc1ccc(-n2ncc3c(SCC(=O)NNC(=O)c4ccco4)ncnc32)cc1,.,.,32.4,.,.
CCOc1ccccc1CNC(=O)c1ccc2nc(N3CCC(C)CC3)sc2c1,/,/,.,/,.
CSc1cccc(NC(=O)/C=C/c2ccc(Cl)cc2)c1,.,70,.,.,.
CC(C)OCCCNC(=O)c1ccc2c(c1)NC(=O)c1ccccc1S2,.,.,37!,.,.
COc1cccc(NC(=O)CSc2nc(C)c(Cc3ccccc3)c(=O)[nH]2)c1,/,/,.,/,/
COc1ccc(NC(=O)CSc2nc(O)c(Cc3ccccc3)c(=O)[nH]2)cc1,.,52.6,.,.,.
NC(=O)NC(=O)CN1C(=O)NC2(CCOc3ccccc32)C1=O (stereo unspecified),.,.,.,.,.
CCOc1ccc(NC(=O)Cn2cc(C(=O)c3ccc(F)cc3)c(=O)c3cc4c(cc32)OCO4)cc1,/,/,.,/,.
CC(=O)Nc1ccc(-c2nnc(SCC(=O)c3ccc([N+](=O)[O-])cc3)o2)cc1,/,/,.,/,.
COc1ccc(Cl)cc1NC(=O)CSc1nnc(COc2ccccc2)n1N,.,53.7,.,.,.
SMILES,D2 PAM-1,D2 antag,D2 PAM-2,D2 ag-1,D2 ag-2
Cc1ccccc1/C(N)=N/OC(=O)c1cccs1,139,/,/,?,/
COc1ccc(-n2ncc3c(NC(C)(C)CO)ncnc32)cc1,/,/,.,/,.
CC1CCCC(C)N1C(=O)CSc1nnc(C2CCCCC2)o1 (stereo unspecified),.,90,.,.,.
Cc1cc(C)cc(NC(=O)CSc2ccc(-c3ccccn3)nn2)c1,.,.,.,.,.
CCC(=O)Nc1cccc(C(=O)c2ccccc2)c1,.,.,31.0,.,.
CCOC(=O)c1cccc(Nc2ccc3cc(S(=O)(=O)N4CCCCC4)ccc3n2)c1,/,/,.,/,.
O=c1[nH]c(Nc2ccc3c(c2)OCCO3)nnc1Cc1ccccc1,.,49,.,.,.
CCOc1ccc(/C=N/OCC(=O)NCc2ccc3c(c2)OCO3)cc1OC,.,31.9,.,.,.
CCC(C(=O)Nc1ccccc1C(=O)OC)n1nc(C)c2c(C)n(-c3ccc(C)cc3)nc2c1=O (stereo unspecified),/,/,.,/,.
CC(C)c1nc(SCC(=O)Nc2ccc(N(C)C)cc2)c2ccccc2n1,.,34,.,.,.

# Compound activity from PubChem BioAssay.
